Laboratory results from PubChem BioAssay (EPA / NIEHS).
Calls of active or inactive are those of the source. The calls were made as follows: active = hit-call score of the fitted dose curve at least 0.9, where 1 is the maximum; inactive = score below 0.9.

Read-out: not listed separately
Experiment: BSK_LPS_PGE2: BioMAP Diversity Plus: LPS Assay for Prostaglandin E2 (PGE2) Biomarker Activity (AID 2283082);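 as to AC50: secreted prostaglandin E2 measured by ELISA in LPS-stimulated co-culture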
Conditions: primary human HUVEC with PBMC; actives raise or lower the signal
Outline: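 Compounds were added to the LPS co-culture of endothelium and PBMC, and PGE2 was measured by ELISA after 24 h. Responses in either direction were fitted with DMSO as baseline.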
With `CC(C)(c1ccccc1)c1ccc(O)c(C(C)(C)c2ccccc2)c1` the outcome was “inactive”.
In the case of `CCCCCCCCc1ccc(O)cc1`, the AC50 is reported as 3.96 µM (active).
For `CC(C)(C)CC(C)(C)c1ccc(O)cc1`, the outcome was “inactive”.
For `Nc1cccc2ccccc12`, the outcome was “inactive”.
With `COC(=O)Cc1ccccc1` the outcome was “inactive”.

Read-out: Macrophage colony-stimulating factor (MCSF), CSF1 (gene 1435)
Experiment: BSK_LPS_MCSF: BioMAP Diversity Plus: LPS Assay for Macrophage colony-stimulating factor (MCSF) Biomarker Activity (AID 2283083)
Conditions: primary human HUVEC with PBMC; actives raise or lower the signal
Outline: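 HUVEC + PBMC co-culture (human primary), 24 h post-dose; M-CSF by ELISA; gain/loss of signal fitted bidirectionally vs DMSO baseline.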
For `O=C(O)C(Cl)(Cl)Cl`, the outcome was “inactive”.
For `Oc1cccc2cccnc12`, the outcome was “inactive”.
In the case of `CC(=O)OC(c1ccccc1)C(Cl)(Cl)Cl` (stereo unspecified), the outcome is reported as “inactive”.
For `C[C@]12CCC(=O)C[C@@H]1CC[C@@H]1[C@@H]2CC[C@]2(C)[C@@H](O)CC[C@@H]12`, the AC50 was 19 µM (active).
In the case of `COP(=S)(OC)Oc1ccc(Sc2ccc(OP(=S)(OC)OC)cc2)cc1`, the AC50 is reported as 20 µM (active).
In the case of `C(=NC1CCCCC1)=NC1CCCCC1`, the AC50 is reported as 20 µM (active).
In the case of `COc1cc(OC)nc(NC(=O)NS(=O)(=O)c2ncccc2C(=O)N(C)C)n1`, the outcome is reported as “inactive”.
With `CC12CC1(C)C(=O)N(c1cc(Cl)cc(Cl)c1)C2=O` (stereo unspecified) the outcome was “inactive”.
In the case of `COC(=O)c1sccc1S(=O)(=O)NC(=O)Nc1nc(C)nc(OC)n1`, the outcome is reported as “inactive”.
In the case of `C=C(C)C(=O)[O][Sn]([CH2]CCC)([CH2]CCC)[CH2]CCC`, the AC50 is reported as 0.148 µM (active).
For `CC(C)(C)c1cc(O)ccc1O`, the AC50 was 12.1 µM (active).
With `CC(C)(c1ccccc1)c1ccc(O)c(C(C)(C)c2ccccc2)c1` the AC50 was 9.66 µM (active).
With `CCCCCCCCc1ccc(O)cc1` the AC50 was 30.8 µM (active).
With `O=C(Nc1ccc2[nH]ccc2c1)c1cc2cc(F)ccc2n1Cc1cccc(F)c1` the AC50 was 14 µM (active).
With `O=C(OC1CCCCC1)c1ccccc1C(=O)OC1CCCCC1` the AC50 was 14.6 µM (active).
With `C=CC(=O)OCCCCCC(C)C` the outcome was “inactive”.
